Screening results deposited in PubChem by National Center for Advancing Translational Sciences (NCATS).
D2 ag-1: human D2 receptor agonism in beta-arrestin assay; P14416; DiscoveRx PathHunter D2 beta-arrestin, luminescence, 90 min; 100% = 57 uM dopamine signal; activation, % (no concentration beside the values); 360,000 compounds, 0.084% hits; AID 624465; in the data active = activation above about 40%; inconclusive = between about 15% and that limit
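DiscoveRx PathHunter D2 beta-arrestin cells (2,100/well) attached overnight, then compound-stimulated 90 min at 37 C in HBSS/10 mM HEPES/0.1% Tween-20 buffer; beta-galactosidase complementation read by luminescence after 1 h at ambient temperature. Dopamine 57 uM final (EC100) as control.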
D2 antagonist: D2 dopamine receptor (human) antagonism. P14416. HEK293 TREx D2 cells, calcium flux, dopamine EC80. inhibition, % at 10 µM. 340,000 compounds, 2% hits. AID 485344; in the data active = inhibition above about 30%; inactive = below that, where a call was filed; note: 0% is about no effect
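Measurement of antagonist activity uses fluorescent calcium dye in inducible HEK293 T-REx D2 cells: 10 s baseline, compound addition with 180 s read, EC80 dopamine addition with a further 180 s read.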
D2 ag-2: activates the human D2 dopamine receptor; activation, % at 2 µM; 340,000 compounds, 0.53% hits; HEK293 T-REx D2 cells, calcium flux agonist mode; P14416;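 active = activation over 3 SD above normal in the single-dose calcium agonist read, cut at about 30% in these data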; note: 0% is about no effect
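HEK293 Trex D2 cells, tetracycline-induced, o/n 30 C 5% CO2; no-wash Ca dye, RT 30–90 min; 10-cycle baseline, 23 nl cpd added, kinetic Ca read 180 s; agonist hits = positive Ca response.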
D2 PAM-1: D2 dopamine receptor (human) potentiation; AID 485347; HEK293 T-REx D2, calcium flux, EC20 dopamine potentiation; P14416; potentiation, % at 10 µM; 340,000 compounds, 0.34% hits;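 active = potentiation over 3 SD above the plate norm, cut at about 30% in these data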; note: 0% is about no effect
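Using a no-wash calcium dye in inducible, force-coupled HEK293 Trex cells expressing D2, we tracked fluorescence each second for 180 s after compound, then for 180 s after EC20 dopamine to detect augmented signalling.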
D2 PAM-2: positive allosteric modulators of human D2 dopamine receptor; potentiation, % (test concentration not listed); DiscoveRx D2 beta-arrestin cells, luminescence, 90 min; 100% = 57 uM dopamine signal; P14416; AID 624464; 360,000 compounds, 0.23% hits; in the data active = potentiation above about 50%; inconclusive = mostly about 30% to 49%
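PathHunter D2 cells, attached overnight at 37 deg C, received compound in DMSO plus dopamine at EC20 (50 nM final) for 90 min at 37 deg C. Beta-arrestin recruitment was read as luminescence after 1 h with detection reagent at ambient temperature.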
D3 ag: activates human D3 dopamine receptor beta-arrestin recruitment; shares compounds with D2 ag-2; DiscoveRx D3 beta-arrestin cells, luminescence, 90 min; Potency, µM (titrated, usually from 76.9 µM), inactives show at the highest dose activation, most hits filed as activators; 2,300 compounds, 4% hits; AID 720506;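 note: potency is the fitted concentration of half-maximal effect; 100% = dopamine control response; nearly all actives have a fitted effect of over 70% in size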
Target sequence (P35462 whole entry, looked up): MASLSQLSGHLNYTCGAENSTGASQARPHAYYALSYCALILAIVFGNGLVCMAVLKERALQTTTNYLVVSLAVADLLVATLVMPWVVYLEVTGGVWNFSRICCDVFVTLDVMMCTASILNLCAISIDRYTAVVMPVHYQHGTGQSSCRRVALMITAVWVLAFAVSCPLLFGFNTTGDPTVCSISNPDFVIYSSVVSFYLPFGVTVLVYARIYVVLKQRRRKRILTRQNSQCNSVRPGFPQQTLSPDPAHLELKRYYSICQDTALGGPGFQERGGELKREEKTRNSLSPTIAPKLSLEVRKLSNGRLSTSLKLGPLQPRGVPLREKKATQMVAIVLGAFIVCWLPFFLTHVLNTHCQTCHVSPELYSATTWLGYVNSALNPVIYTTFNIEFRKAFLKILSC
D2 ag-3: D2 receptor agonism, beta-arrestin counterscreen; shares compounds with D2 ag-2; DiscoveRx PathHunter D2 beta-arrestin, luminescence, 90 min; response scale: percent relative to full dopamine signal; Potency, µM (series often up to 76.9 µM), for the others: at the top dose activation, usual class: activators; 2,300 compounds, 5.9% hits; note: potency is the fitted concentration of half-maximal effect; % of control where 0% means no effect; nearly all actives have a fitted effect of over 70% in size
* marks the source's active call; other numbers are inactive results; ? = inconclusive; . = not tested or not shown. A selection: hits, their analogues and other compounds. The true share with any hit is near 2.4%. Unless noted, calls come from the whole dose curve; as a rule, active = well fitted activation curve with a large enough effect; inconclusive = small, poorly fitted or top-dose-only effect; inactive = flat fitted curve, though single readings scatter.

SMILES	D2 ag-1	D2 antagonist	D2 ag-2	D2 PAM-1	D2 PAM-2	D3 ag	D2 ag-3
COC(=O)CCN1CCC(c2cc(-c3cccc(C(F)(F)F)c3)n[nH]2)CC1	-3.4	-26.8	1.1	-8.5	-9.6	.	.
CC(C(=O)N1c2ccccc2CC1C)N1CCN(S(=O)(=O)c2ccccc2F)CC1 (centres undefined)	-3.3	13.8	-0.6	-13.8	-3.8	.	.
CCOc1ccccc1CNC(=O)c1cccn1-c1nnc(N2CCCC2)s1	.	.	.	1.1	.	.	.
O=C(c1cccs1)N1CCN(Cc2ccccn2)CC1	-0.6	52.5*	77.7*	-10.6	-1.0	?	?
Fc1ccccc1N1CCN(CC2CC3C=CC2C3)CC1 (centres undefined)	?	73.9*	78.6*	-15.2	-6.9	?	?
O=C1C2CCCN2C(=O)N1CCN1CCN(c2ccccc2)CC1 (centres undefined)	3.3	70.8*	42.0*	1.6	-23.2	-16.7%	3.5%
CCC(C(=O)N1CCN(c2cc(Cl)ccc2C)CC1)n1nc(C)n2c(cc3occc32)c1=O (centres undefined)	.	.	0.6	-1.0	.	.	.
Cc1ccc(S(=O)(=O)NCCC(=O)Nc2ccc(C)cc2C(=O)c2ccccc2)cc1	-5.6	18.2	-0.6	-7.4	-1.1	-3.6%	-5.1%
CC1(C)C2CC[C@]1(C)C(=O)N(CCCCN1CCN(c3ccccn3)CC1)C2=O	70.4*	115.7*	85.9*	-20.7	?	?	0.0631µM*
c1ccc(CN2CCN(CCOCCOc3cccc4ccccc34)CC2)cc1	0.6	-4.8	1.5	-23.8	-6.4	.	.
CC(C)(C)NC(=O)c1cc2c(ccc3ccccc32)oc1=O	12.4	.	.	.	0.5	?	9.4%
OC(c1ccccc1)C1CN(Cc2ccccc2)CCC1(O)c1ccccc1 (centres undefined)	-1.8	-7.7	0.6	-15.2	-33.8	.	.
CCCC(C)NC(=O)Cc1ccc(Br)cc1 (centres undefined)	-1.1	-5.4	-0.1	25.6	-13.0	-11.8%	-2.5%
CCOC(=O)N1CCC(NCCNC(=O)c2ccccc2Cl)CC1	1.8	56.3*	-0.2	3.1	-1.4	-14.2%	12.1%
COc1ccc(C(=O)CCN2CCN(c3ccccc3F)CC2)cc1	1.9	81.5*	28.4	-25.5	-34.7	3.8%	0.1%
Oc1ccc(Cl)cc1C=NCCc1ccccc1	10.5	24.0	43.4*	-16.3	-6.9	?	17.2%
Cc1cccc[n+]1CC(=O)Nc1ccc([N+](=O)[O-])cc1	-4.6	-6.1	0.2	8.2	-2.4	.	.
CC(C)Sc1ncnc2c1oc1ccccc12	-1.0	7.7	-0.5	-7.7	-15.2	-9.6%	-1.3%
CCN(CC(=O)Nc1ccc(NC(C)=O)cc1)C(=O)c1ccccc1SCC(=O)N1CCCC1	2.4	.	.	.	3.6	-4.4%	-2.9%
COc1ccc(CCNC(=O)CNCC(c2ccccc2)N(C)C)cc1OC (centres undefined)	7.0	-1.9	32.6*	-14.1	-6.5	7.7%	11.2%
COc1ccc(CN2CCc3ccccc3C2)c(OC)c1	-1.9	24.2	-1.7	-21.9	-23.2	.	.
Cc1nn(-c2ccc(C(=O)N3CCN(S(=O)(=O)c4ccccc4C(F)(F)F)CC3)cc2)c(C)c1Cl	?	56.3*	74.3*	-34.9	3.5	0.794µM*	31.6µM*
CNC(=O)N(O)C1N(/N=C/c2cc(Br)ccc2O)C(=S)SC1(C)C (centres undefined)	59.0*	49.5*	47.7*	-19.0	12.0	-8.0%	?
O=c1[nH]c(CN(CCc2ccccc2)S(=O)(=O)c2ccc(Cl)cc2)nc2ccccc12	-0.5	-1.8	25.1	-8.6	-12.2	-10.3%	7.4%
Cc1ccc(Cc2c(C(C)(C)C)nc3cc(C)c(Br)c(C)n23)cc1	-2.8	.	.	.	-0.7	.	.
SMILES	D2 ag-1	D2 antagonist	D2 ag-2	D2 PAM-1	D2 PAM-2	D3 ag	D2 ag-3
COc1ccc(NC(=O)CN(C)C(=O)c2ccc(S(=O)(=O)Nc3ccccc3F)cc2)cc1	2.6	-3.7	-0.6	-1.9	-9.3	.	.
CCc1cc2c(cc3c(=O)n(CCCC(=O)NCc4cccc(Cl)c4)ncn32)s1	.	.	0.3	7.3	.	.	.
Cc1cccc(NC(=O)CNC(=O)CN2C(=O)NC3(CCCc4ccccc43)C2=O)c1C (centres undefined)	-2.4	11.9	0.6	6.6	-3.0	.	.
COc1cc(NC(=O)CCc2nnc3ccc(NCc4ccco4)nn23)cc(OC)c1	-1.3	3.5	51.7*	0.8	0.1	10.8%	15.0%
N#Cc1c(NCCO)nc(NCc2ccccc2)c2c1CCN(Cc1ccccc1)C2	0.8	-15.6	-0.5	-5.6	-1.3	.	.
C[C@@H]1CN([C@@H](C)CO)C(=O)c2cc(NC(=O)C3CCCCC3)ccc2O[C@@H](C)CCCCO[C@@H]1CN(C)C(=O)CCCN(C)C	-2.4	.	.	.	6.8	.	.
COc1cc(O)c(C(CCN2CCN(c3ccccc3)CC2)c2ccc3c(c2)OCO3)c(OC)c1 (centres undefined)	0.9	75.2*	24.9	-23.5	-19.4	-5.2%	4.7%
Cc1ccc(C)c(NC(=O)CSc2nc3nccnc3c(=O)n2CCc2c[nH]c3ccccc23)c1	.	.	-0.2	-8.8	.	.	.
Cc1ccc2c(=O)cc(C(=O)Nc3ccc(S(=O)(=O)N4CCCCCC4)cc3)oc2c1	.	.	.	12.8	.	.	.
COc1cc(-c2noc(-c3ccc(N(C)C)c([N+](=O)[O-])c3)n2)cc(OC)c1OC	.	.	0.2	-15.2	.	.	.
COCCNC(=O)c1cccc(OC2CCN(C(C)COc3ccccc3)CC2)c1 (centres undefined)	-3.0	25.3	44.8*	-14.9	-1.7	0.2%	13.2%
CCCc1cc(=O)oc2c(C)c3c(cc12)CN(CCc1ccc(Cl)cc1)CO3	.	.	-0.4	-23.9	.	.	.
CCOc1ccc(CCNC(=O)c2nn(-c3ccc(OC)cc3)c(=O)c3c2c2ccccc2n3C)cc1OCC	.	.	0.1	17.7	.	.	.
O=C(NC(Nc1nc2ccc([N+](=O)[O-])cc2s1)(C(F)(F)F)C(F)(F)F)c1ccccc1Cl	-4.2	20.4	14.8	-18.2	-5.6	.	.
O=C(c1ccco1)N1CCN(Cc2cccc([N+](=O)[O-])c2)CC1	-2.3	-2.2	37.2*	-14.0	-2.7	-2.3%	5.6%
O=C1C=C(c2cc(F)ccc2F)C[C@@H](c2ccc(Cl)cc2)C1	-6.4	8.7	-0.7	2.1	-4.5	.	.
CC(=O)c1ccc(NC(=O)CC2Oc3ccc(C)cc3NC2=O)cc1 (centres undefined)	.	.	0.2	10.4	.	.	.
Cc1csc(NC(=O)c2ccc3ccccc3n2)n1	-0.8	9.5	6.8	16.0	-7.1	.	.
CCOC(=O)N1CCN(Cc2ccc3ccccc3c2)CC1	2.2	21.3	34.1*	-5.8	-32.2	-3.3%	26.2%
Cc1ccc(S(=O)(=O)c2nc(-c3ccco3)oc2SC(C)c2ccccc2)cc1 (centres undefined)	.	.	2.0	-14.9	.	.	.
